“And” between values parts separate entries of the source, which are not always exact repeats. Equal values may be shown once. The campaign covered roughly 220,000 compounds. About 970 (0.44%) were called active. The sample holds actives, similar compounds and a random draw of the others, so the mix is not that of the screen. Cut-off read from the data, not from the text of the source: active = activation above about 27%; inactive = the rest.

This test deals with Neuropeptide Y receptor type 2 (Homo sapiens) (UniProt P49146). The test is described as follows: NPY-Y2 potentiators or agonists, primary screen, cell-based (AID 1359).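 Note: cells stimulated with NPY near EC25 plus isoproterenol at EC100; 0% = vehicle plus submaximal agonist and 100% = vehicle plus saturating agonist.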 Particulars: cells expressing NPY-Y2, potentiator/agonist read-out; at 3.6 µM; stronger effect = higher value.
Chain of Neuropeptide Y receptor type 2 (Homo sapiens) (P49146 whole entry, looked up): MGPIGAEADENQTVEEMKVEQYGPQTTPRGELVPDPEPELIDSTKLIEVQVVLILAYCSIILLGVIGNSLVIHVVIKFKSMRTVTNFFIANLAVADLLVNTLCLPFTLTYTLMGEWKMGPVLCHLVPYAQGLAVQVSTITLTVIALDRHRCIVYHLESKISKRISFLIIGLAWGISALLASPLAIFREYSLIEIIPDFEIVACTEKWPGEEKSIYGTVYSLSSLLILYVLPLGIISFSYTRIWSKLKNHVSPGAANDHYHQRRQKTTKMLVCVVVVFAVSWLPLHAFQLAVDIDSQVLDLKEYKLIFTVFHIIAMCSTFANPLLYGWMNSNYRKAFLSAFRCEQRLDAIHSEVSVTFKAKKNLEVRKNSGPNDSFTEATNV
On to `CN(C)c1ccc(CNC23CN4CN(CN(C4)C2)C3)cc1`, for which the activation was 8.96% (inactive).

As to `CCOC(=O)N1CCN(C(=O)Cn2cnc3ccccc3c2=O)CC1`, the activation is 2.69% (inactive).

Turning to `C/C(=C\c1ccco1)CN1CCC(N2CCC(C(=O)N3CCOCC3)CC2)CC1`, the activation is -15.1% (inactive). Next, `CCN(C(=O)COc1cccnc1[N+](=O)[O-])C1CCS(=O)(=O)C1` (centres undefined): -0.31% (inactive). Next, `Cc1c(S(=O)(=O)NCc2ccccc2)c(=O)n(C)c(=O)n1C`: -20.2% (inactive). Then `CCSc1nnc(NC(=O)Cc2ccccc2OC)s1`, with -5.68% (inactive).

On to `Cc1nccn1CC(=O)N/N=C/c1ccc(O)c(O)c1`, for which the activation is -13.1% (inactive). Then `CN(Cc1ccccc1)C(=O)CCNC(=O)Cn1cnc2ccccc2c1=O`, with 54.9% (active); and `O=C(NC(=S)Nc1cccc2c(O)cccc12)c1cccc(Br)c1`, with -15.3% (inactive); and `Cc1cc(C(=O)N/N=C/c2ccc(O)c([N+](=O)[O-])c2)c(C)n1-c1ccc(F)cc1`, with 3.14% (inactive). Next, `COc1ccccc1NC(=S)N1CCC(NC(=O)C23CC4CC(CC(C4)C2)C3)CC1`: 1.71% (inactive). Then `O=C(Cn1cnc2ccccc2c1=O)NCC1COc2ccccc2O1` (centres undefined), with 4.37% (inactive); and `O=C(CCn1nnc2ccccc2c1=O)N[C@@H](Cc1c[nH]c2ccccc12)C(=O)O`, with 13.2% (inactive).

On to `CS(=O)(=O)NCc1ccc(C(=O)NCc2ccccc2)cc1`, for which the activation is 10.7% (inactive). Next, `C=CCSc1nnc(NC(=O)c2ccc(NC(C)=O)cc2)s1`: -3.89% (inactive); `O=S(=O)([N-]c1nc2ccccc2nc1-[n+]1ccc(Cc2ccccc2)cc1)c1ccc(Br)s1`: -4% (inactive); `CCOC(=O)c1c(NC(=O)C2CCN(S(=O)(=O)c3ccc(Cl)cc3)CC2)sc2c1CCCC2`: -5.8% (inactive). Then `CC(=O)c1ccc2c(c1)OCCOCCOc1ccc(C(C)=O)cc1OCCOCCO2`, with 43.3% (active). For `Cc1cc(C)cc(OCC(=O)NCc2cc(C)nc3ccccc23)c1`, the activation was -3.92% (inactive). Then `O=C(NC1C2CC3CC(C2)CC1C3)c1ccc(N2CCNCC2)c([N+](=O)[O-])c1` (centres undefined), with 29.4% (inactive).

With `CCO[C@H]1OC(C(=O)N2CCN(Cc3ccccc3)CC2)=C[C@@H](c2cn(C(C)=O)c3ccccc23)[C@@H]1CCCO`, the activation is -8.85% (inactive). As to `Cc1nn(-c2ccc([N+](=O)[O-])cc2)c(N)c1-c1ccccc1`, the activation is 8.55% (inactive). Take `CC(=O)Nc1ccccc1OC(C)C(=O)N1CCC(C)CC1` (centres undefined): the activation was -7.73% (inactive). On to `O=C(COC(=O)c1n[nH]c2ccccc12)NCc1ccccc1`, for which the activation was -3.06% (inactive). Next, `C=CCn1c(SCc2cccc(F)c2)nc2cc(C(=O)N3CCC(C(N)=O)CC3)ccc2c1=O`: 8.55% (inactive); `O=C(CCC(=O)NNc1nc2ccccc2c2nc(-c3ccccc3)nn12)NCCCN1CCCC1=O`: -1.14% (inactive). Next, `Cc1ccc(-c2c[n+](=O)c3c(n2[O-])CCC3)cc1`: -8.75% (inactive); `Cc1ccccc1-n1nnc2c(=O)oc3ccccc3c21`: 32.7% (active); `Cc1nc2ccccc2c(C)c1C(=O)c1ccc(F)cc1`: -11.5% (inactive). In the case of `O=C(NCc1ccccc1)c1ccc(S(=O)(=O)Nc2cccc(C(F)(F)F)c2)cc1`, the activation was 47.4% (active). Then `O=C(CSc1ncnc2scc(-c3ccccc3)c12)NCc1ccc2c(c1)OCO2`, with -18.5% (inactive); and `CCOC(=O)c1c(C)nc2c(c1C)c(=O)oc1ccccc12`, with -26.5% (inactive); and `COc1ccc(C(=O)C2CCCN(Cc3ccc4nonc4c3)C2)c(C)c1` (centres undefined), with -20.8% (inactive). Then `Cc1oc2cc([N+](=O)[O-])c(O)c([N+](=O)[O-])c2c1C(=O)c1ccc(Br)cc1`, with 8.73% (inactive); and `CC1CN(/C=C/C(=O)C(F)(F)F)CC(C)O1` (centres undefined), with -5.05% (inactive). Next, `O=C(c1ccc2c(c1)OCO2)N1CCOCC1`: 7.94% (inactive). In the case of `CCCCNC(=S)N/N=C1\CCCCc2ccccc21`, the activation was 2.42% (inactive). Turning to `COc1ccc2c(c1)c1ncn(Cc3ccccn3)c(=O)c1n2C`, the activation is -3.5% (inactive). Next, `O=C(Nc1cccc(-c2nc3ccccc3[nH]2)c1)c1ccc(C(=O)Nc2cccc(-c3nc4ccccc4[nH]3)c2)cc1`: 0.29% (inactive); `COc1cc([N+](=O)[O-])ccc1NC(=S)N1CCN(c2ccccn2)CC1`: -7.19% (inactive). Then `CN(CCO)Cc1csc2ccc(Br)cc12`, with -20.4% (inactive); and `COc1ccccc1OCCNCC(O)COc1cccc2[nH]c3ccccc3c12` (centres undefined), with 99.4% (active) and 97.9% (active). Then `COc1ccc2c(c1)C(SCC(=O)NCc1ccccc1)CC(C)(C)O2` (centres undefined), with 15.7% (inactive); and `O=[N+]([O-])c1cccc(C2=NCCS2)c1`, with 5.16% (inactive); and `COc1cc(NC(=S)NCc2ccc(S(N)(=O)=O)cc2)cc(OC)c1`, with 4.03% (inactive).

With `CCOC(=O)C1=C(N)N2C(=O)C(C)SC2=C(C(=O)OCC)C1c1cc(OC)c(OC)c(OC)c1` (centres undefined), the activation is -1.02% (inactive). Then `COC(=O)c1ccc(NC(=O)Nc2ccc(C)cc2)cc1`, with 99.2% (active); and `CC1(C)CC(=O)C(N=Nc2c(F)cccc2F)=C(O)C1`, with 19.3% (inactive). Next, `O=C(COC(=O)c1ccc[nH]c1=O)Nc1ccc2c(c1)OC(F)(F)O2`: -11.7% (inactive); `CCOC(=O)Cc1cc(=O)[nH]c(/N=C(\N)Nc2ccc(OC)cc2)n1`: -5.89% (inactive). Next, `C=Cn1c(C(=O)O)ccc1-c1ccc(OC)cc1`: -9.57% (inactive); `Cc1ccccc1/[N+]([O-])=C/c1ccncc1`: -7.27% (inactive); `CCOC(=O)c1sc2nc(C)[nH]c(=O)c2c1C`: -3.44% (inactive). As for `NC(=O)c1ccc(N2CCOCC2)nc1`, the activation is -10.3% (inactive).

For `Cc1cccc(C)c1Nc1c(-c2ccccc2O)nc2ncccn12`, the activation was 56.5% (active).

Take `C[n+]1ccc(/C=C/c2c[nH]c3ccccc23)cc1`: the activation is 3.07% (inactive).

Regarding `OCCNCc1cccc(OCc2ccccc2Cl)c1`, the activation is -2.33% (inactive). Then `Nc1c(-c2cccc(Cl)c2)cnn1-c1cccc([N+](=O)[O-])c1`, with 43.3% (active); and `C#CCOCCOCCOCCNc1nc(N2CCN(C(=O)C(Cc3ccc(O)cc3)n3cc(C(N)CC(C)C)nn3)CC2)nc(N2CCN(C(=O)C(Cc3ccc(O)cc3)n3cc(C(N)C(C)CC)nn3)CC2)n1` (centres undefined), with -7.8% (inactive). As for `CC(=O)c1cccc(NC(=O)Nc2ccc(C)cc2)c1`, the activation was 6.31% (inactive).

For `c1cnc(NC2C3CC4CC(C3)CC2C4)nc1` (centres undefined), the activation is 2.83% (inactive). On to `COc1ccc2[nH]c3ccc(OC)cc3c2c1`, for which the activation is 65.6% (active). Next, `CC(=O)c1c(C)[nH]c(=S)c(C#N)c1-c1ccc(F)cc1`: -13.5% (inactive); `O=C1CC(Sc2ncn[nH]2)C(=O)N1c1ccccc1` (centres undefined): -10.2% (inactive); `CC1CCc2sc(C(=O)N/N=C/C3CCCCC3)cc2C1` (centres undefined): 4.14% (inactive). Then `CC(CCc1ccccc1)NCC(O)c1cccc([N+](=O)[O-])c1` (centres undefined), with 87.1% (active); and `COC(=O)c1ccc(COc2ccc(/C=N/NC(=O)C(=O)Nc3ccc(OC)cc3)cc2OC)o1`, with -3.63% (inactive); and `COC(=O)c1cc(N2CCNCC2)nc2ccccc12`, with 17% (inactive). Then `CCCCC(=O)Nc1cc(C)c2c(=O)oc3ccccc3c2n1`, with 1.67% (inactive); and `CCC(=O)N1CCC(C(N)=O)(N2CCCCC2)CC1`, with -10.4% (inactive). For `CCN(CC)CC(=O)c1c[nH]c2ccc(OC)cc12`, the activation was 0.4% (inactive).

With `CSc1ccc(NC(=O)/C=C/C(=O)O)cc1`, the activation is -0.23% (inactive).

As for `CCOC12CC(C)(C)CC(C)(CC3=C1C(=O)CC(C)(C)C3)C2` (centres undefined), the activation was -1.87% (inactive). As to `COc1cccc(NC(=S)NC(=O)c2c(Cl)c(C)nn2C)c1`, the activation was -1.69% (inactive). Then `O=C(Nc1ccccc1)Nc1ccc(C(F)(F)F)cn1`, with 4.92% (inactive). Then `Cc1ccc(CCNC(=O)C2CCN(S(=O)(=O)N3CCCC3)CC2)cc1`, with 104% (active). Then `Cc1coc2c(O)cc3c(c12)OC1(N2CCCCC2)C(=O)NCCCC31` (centres undefined), with 93% (active); and `Cc1cccc(-c2nc3c(c(SCC(=O)N4CCOCC4)n2)CCCC3)c1`, with -7.06% (inactive); and `COC(=O)CSc1nc2c(c(C3CC=CCC3)c1C#N)CCC2` (centres undefined), with -6.44% (inactive).

On to `C#CCOCCOCCOCCNc1nc(N2CCN(C(=O)[C@H](CCC(=O)O)n3cc(C(N)CO)nn3)CC2)nc(N2CCN(C(=O)[C@H](Cc3ccc(O)cc3)n3cc(C(N)[C@H](C)CC)nn3)CC2)n1` (some centres undefined), for which the activation was -0.84% (inactive). Next, `O=C(NCC(O)c1ccc([N+](=O)[O-])cc1)C1CCCCC1` (centres undefined): -6.08% (inactive); `COc1cccc2sc(N(CCCN(C)C)C(=O)C(c3ccccc3)c3ccccc3)nc12`: 95.6% (active); `COc1ccc2nc(NC(=O)NC3CCCCC3)sc2c1`: 42.1% (active). Then `O=C(NC(Cc1c[nH]c2ccccc12)C(=O)N/N=C/c1ccc(Br)cc1)c1cccs1` (centres undefined), with 17.2% (inactive); and `CN(C)CCCSc1ccccc1NC(=O)/C=C/c1ccccc1`, with -11.2% (inactive); and `O=c1cc(N2CCN(Cc3ccccc3)CC2)c(-c2ccccc2)n[nH]1`, with 12.9% (inactive).

For `COc1ccc2c(-c3ccccc3)cc(SCC(=O)N(C)C3CCS(=O)(=O)C3)nc2c1` (centres undefined), the activation is 6.98% (inactive). Consider `CC(C)OCCCNC(=S)N1CCC(C(=O)c2ccc3c(c2)OCCO3)CC1`, for which the activation was -6.61% (inactive).

Turning to `CC(C)NC(=O)NNc1c(Cl)cncc1Cl`, the activation is -6.55% (inactive). For `CC(C)COP(=O)(c1ccc(N(C)C)cc1)C(Nc1ccccc1)c1cccnc1` (centres undefined), the activation is 4.54% (inactive). With `CC(=O)N(CCCN(C)C)c1nc2ccc(C)cc2s1`, the activation is -1.74% (inactive). Next, `CN(C)c1ccc(CNC2C3CC4CC(C3)CC2C4)cc1` (centres undefined): 31.8% (active). For `Cc1cc(C)c(NC(=O)C[N+](C)(C)CC(O)COc2cccc3ccccc23)c(C)c1` (centres undefined), the activation is 71.5% (active). Next, `COc1ccc(CC(=O)NCc2nnc(SCC(=O)Nc3ncc(C)s3)n2C)cc1`: -1.91% (inactive).

The values above are taken from PubChem BioAssay AID1359 (The Scripps Research Institute Molecular Screening Center, 2008).
